Compound activity from PubChem BioAssay.
KB-3-1 cytotox – qHTS assay for MDR1-selective chemotherapeutics: Primary screen using the parental adenocarcinoma cell KB-3-1. KB-3-1 viability, CellTiter-Glo ATP luminescence, 72 h. actives 1.4% (n = 400,000). Potency, µM (series often up to 46.1 µM), usual class: cytotoxic; also: % is scaled to controls: 0 for no effect and ±100 for the full control effect; nearly all actives have a fitted effect of over 60% in size
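Luminescent ATP read-out (CellTiter-Glo) measures survival of drug-naive KB-3-1 cells after 72 h compound exposure at 37 °C. Titration series was screened from lowest to highest concentration, with DMSO vehicle plates as background controls.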
MCF10A rerep – A quantitative high throughput screen for small molecules that induce DNA re-replication in MCF 10a normal breast cells; actives 2.9% (n = 350,000); MCF 10A DNA re-replication, Hoechst nuclear intensity, 48 h; Potency, µM (titrated, usually from 46.1 µM), for inactives: at the top dose activity, positive = re-replication, hits mostly activators; also: % of control where 0% means no effect; nearly all actives have a fitted effect of over 50% in size
SW480 rereplic – A quantitative high throughput screen for small molecules that induce DNA re-replication in SW480 colon adenocarcinoma cells; SW480 DNA re-replication, Hoechst DNA content imaging, 48 h; actives 1.8% (n = 340,000); Potency, µM (series often up to 46.1 µM), for inactives: at the highest dose re-replication activation, actives largely listed as activators; also: % of control where 0% means no effect; nearly all actives have a fitted effect of over 55% in size
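SW480 cells exposed to compounds for 48 hr at 37 C, 5% CO2, then Hoechst-stained 40 min. Nuclear DNA content imaged by fluorescence scanning (405 nm excitation, 500-530 nm emission); re-replication scored as increased high-intensity nuclei.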
KB-V1 cytotox – qHTS assay for MDR1-selective chemotherapeutics: Primary screen using the drug-selected MDR subline cells KB-V1. KB-V1 MDR cells viability, CellTiter-Glo, 72 h. Potency, µM (doses to about 46.1 µM), most hits filed as cytotoxic. actives 3.4% (n = 400,000). AID 1347076, 2019; also: % is scaled to controls: 0 for no effect and ±100 for the full control effect; nearly all actives have a fitted effect of over 60% in size
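KB-V1 MDR subline cells in DMEM (phenol-red free, 10% FBS) exposed to compounds in qHTS concentration series for 72 h at 37 degrees C. Viability read by CellTiter-Glo luminescence; concentration-effect curves fitted after normalization and correction.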
ELG1 repair inh – qHTS screen for small molecules that inhibit ELG1-dependent DNA repair in human embryonic kidney (HEK293T) cells expressing luciferase-tagged ELG1. HEK293T ELG1-luciferase reporter, luminescence, 16 h; DNA damage induced by 5-fluorouridine. Potency, µM (doses to about 46.1 µM), without a hit: at the top dose activity change, negative = inhibition, hits mostly inhibitors. actives 2.3% (n = 330,000). AID 504467, 2011; also: % is scaled to controls: 0 for no effect and ±100 for the full control effect; nearly all actives have a fitted effect of over 55% in size
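Quantitative HTS, concentration-response format. 2,000 cells/well co-treated with 5-fluorouridine and compound, 16 hr in 5% CO2 at 37 °C; ONE-Glo luminescence read after 30 min.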
Active calls of the source: *; i = inactive; ? = inconclusive; nt = no result given; [ ] = remark or other dose. Rows were chosen to be rich in hits. Some 8.1% of all compounds tested hit in one or more screens of this group. Calls follow the shape of the dose curve; as a rule, active = well fitted curve in the direction sought with a large enough effect; inconclusive = small, poorly fitted or top-dose-only effect, or another doubt; inactive = no such curve, though single readings can be large; an effect the other way counts as inactive or inconclusive. Potency is read from the fitted curve at half-maximal effect.

SMILES	KB-3-1 cytotox	MCF10A rerep	SW480 rereplic	KB-V1 cytotox	ELG1 repair inh
COc1ccc(Nc2nc(N)nc(CSC(=S)N3CCOCC3)n2)cc1	i	-3%	?	i	?
COc1cccc(Nc2nc(-c3ccccc3O)nc3ccccc23)c1	i	?	-8%	i	-23%
COc1cc(/C=N/Nc2ncc(C(F)(F)F)cc2Cl)cc(OC)c1O	?	-4%	-3%	21µM*	13µM*
COc1ccc(CCC(=O)Nc2cc(S(=O)(=O)N3CCCCC3)ccc2N(C)C)cc1	i	3%	-4%	i	?
COc1cc2c(cc1NC(=O)COC(=O)[C@@H](NS(=O)(=O)c1cccc(Cl)c1)C(C)C)oc1ccccc12	i	7%	15%	23µM*	4%
N#Cc1c2ccc(OCC(=O)NCc3ccco3)cc2n2ccccc12	i	2%	?	i	-3%
CC(OC(=O)c1cccnc1Cl)C(=O)Nc1ccc2c(c1)OCCO2 (configuration not stated)	i	14%	-7%	i	?
CC1(C(=O)Nc2ccc3c(c2)OCCO3)CCN1Cc1ccc2ccccc2c1 (configuration not stated)	?	nt	nt	21µM*	nt
CCCN1Cc2cccc(C(=O)Nc3ccccc3C(=O)OC)c2C1=O	i	nt	nt	i	nt
O=[N+]([O-])c1ccc(O)c(/C=N/NC(=S)Nc2ccc(Cl)cc2Cl)c1	?	23%	?	i	2.9µM*
COc1ccc(Nc2ncc3c(n2)CC(c2ccccc2)CC3=O)cc1 (configuration not stated)	i	?	11%	i	15µM*
COc1ccc(C(=O)Nc2cc(C)nn2-c2nc3ccccc3[nH]2)c(OC)c1	i	?	-44%	i	23µM*
CCOc1ccc(N(CC)S(=O)(=O)c2cc(Br)cc3c2N(C(C)=O)C(C)C3)cc1 (configuration not stated)	?	nt	nt	i	nt
Cc1nc(NC(=O)c2ccc(Cl)cc2)nc2cc3c(cc12)OCO3	i	10%	-1%	i	-3%
O=C(CCSc1nc(-c2ccco2)cc(C(F)(F)F)n1)NCC1CCCO1 (configuration not stated)	i	-5%	-1%[9.22 µM]	i	-5%
Nc1nc(SCC(=O)c2ccc(Oc3ccccc3)cc2)n[nH]1	i	1%	-1%	i	?
CCOC(=O)Nc1ccc2c(c1)ncn2C1CCCCC1	i	-9%	12%	18µM*	?
O=C(Nc1ccc(S(=O)(=O)N2CCN(Cc3ccccc3)CC2)cc1)c1cnccn1	10µM*	4%	-3%	2.3µM*	?
Cc1ccc(C(=O)Nc2nccs2)cc1S(=O)(=O)N1CCCCC1	i	21%	5%	?	-20%
Cc1ccc(C(=O)N/C(=C\c2ccccc2)C(=O)NCc2ccncc2)cc1	i	10%	16%	i	1.8µM*
CCC(/C=C1\Sc2ccc(OC)cc2N1CCO)=C\c1sc2ccc(OC)cc2[n+]1CCO	2.9µM*	?	0%	i	?
C=CCn1cc(/C=N\NC(=O)c2cc3c(ccc4ccccc43)o2)c2ccccc21	i	23%	5%	i	?
CCCCNC(=O)c1onc(CSc2ccc(F)c(F)c2)c1C(=O)NCCCC	i	?	-6%	i	nt
O=C(Cn1cnc2cc([N+](=O)[O-])ccc2c1=O)N(Cc1ccccc1)C1CCS(=O)(=O)C1 (configuration not stated)	i	0%	-4%	i	-5%
O=C(Nc1cc(S(=O)(=O)N2CCOCC2)ccc1N1CCCCC1)c1ccccc1	i	15%	-8%	5.2µM*	?
SMILES	KB-3-1 cytotox	MCF10A rerep	SW480 rereplic	KB-V1 cytotox	ELG1 repair inh
Brc1ccc(-c2cn3c(n2)CCc2ccc4cccnc4c2-3)cc1	i	23µM*	?	16µM*	?
COc1ccc(C2CC(c3ccccc3Br)=NN2c2ccc(S(N)(=O)=O)cc2)cc1 (configuration not stated)	i	?	3.7µM*	i	-16%
O=C(CSc1nc2c(c(=O)n1-c1ccccc1)SCC2)N1CCN(c2ccccc2)CC1	i	2%	-11%	i	23µM*
CCOCCn1c(CN(Cc2ccccc2)Cc2ccccc2)nc2c1c(=O)n(C)c(=O)n2C	?	1%	11%	i	18µM*
CSc1ccc(CN(C)C(=O)CCNS(=O)(=O)c2ccc(C)c(C)c2)cc1	i	3%	1%	?	?
O=[N+]([O-])c1ccccc1/C=N/N1CCN(c2ccc(Cl)cc2)CC1	?	16%	-5%	10µM*	-22%
COc1ccc(/C=C/C(=O)NCCCN2CCCCCC2)cc1	i	16%	-1%	i	-11%
O=S(=O)(c1ccc(N2CC=C(c3ccccc3)CC2)nc1)N1CCCC1	?	23µM*	?	8.2µM*	?
Cc1cccc(OCc2occc2C(=O)Nc2cccc(-n3cnnn3)c2)c1	i	1%	-1%	i	?
Cc1ccc(S(=O)(=O)N2CCN(c3ccc(S(=O)(=O)N4CCOCC4)cn3)CC2)cc1	i	-3%	?	i	4%
CCCCNC(=O)c1sc2nc(C)cc(COC)c2c1-n1cccc1	i	0%	-4%	5.2µM*	?
Cc1cc(O)c2c(c1O)C(=O)[C@]13C(=C2O)C(=O)[C@@H]2[C@@H](O)[C@H]1[C@@H]1[C@H](O)[C@H]3C(=O)C3=C(O)c4c(O)cc(C)c(O)c4C(=O)[C@]312	1.2µM*	-55%	5%	i	?
CN(C)P(=O)(Nc1cccc2ccccc12)Nc1cccc2ccccc12	i	29%	-1%	12µM*	?
O=C(c1cn[nH]c1)N1CCc2c([nH]c3ccccc23)C1c1c(F)cccc1Cl (configuration not stated)	i	?	-58%	i	-3%
O[C@@H]1CN(CC2CCCCC2)[C@@H](c2ccccc2)C[C@H]1n1cc(C2CC2)nn1	21µM*	nt	nt	?	nt
COc1ccc(-n2cc3c(c2-c2cccc(Br)c2)c(=O)n(C)c(=O)n3C)cc1OC	i	nt	nt	i	nt
Cc1ccc(/C=C2\CCCC3=C2NC(=S)NC3c2ccc(C)cc2)cc1 (configuration not stated)	?	23%	67%	16µM*	2%
CCOc1ccc(-n2c(SCC(=O)NCc3ccco3)nc3ccccc3c2=O)cc1	i	-2%	-7%	i	-10%
CN(C)CCCN(C(=O)c1ccc(S(=O)(=O)N2CCc3ccccc3C2)cc1)c1nc2ccc(F)cc2s1	?	4.6µM*	?	?	?
C/C(=N\Nc1nc2ccccc2[nH]1)c1ccc2c(c1)OCCO2	?	12%	11%	?	?
